These results are taken from PubChem BioAssay (NCI).

This is part of a sample that, as a whole, favours compounds with a hit. Of some 83,000 tested, about 20% had one in any assay.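 Interpretation: 100, growth as untreated; towards 0, rising growth inhibition; 0, no net growth; 0 to -100, cell death. Compounds scoring below 10 were considered active.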 Unmarked numbers belong to inactive results. The source made the active and inactive calls.

What all share (test): NCI-60 one-dose screen, 48 h (100 = growth as untreated, 0 = no growth, -100 = all killed)
Common to all, as to settings: 10 µM unless noted

Test [1] relates to SK-MEL-2 melanoma.
The subject of test [2] is EKVX NSCLC.
Test [3] relates to SN12C renal.
The subject of test [4] is UO-31 renal.
Test [5] concerns TK-10 renal.
Test [6] has as its system ACHN renal.
For test [7], the system named is CAKI-1 renal.
Test [8] deals with A498 renal.
Test [9] has as its system CCRF-CEM leukemia.
Test [10] deals with MOLT-4 leukemia.
Test [11] has as its system SR leukemia.
Test [12] concerns RPMI-8226 leukemia.
The subject of test [13] is OVCAR-8 ovarian.
Test [14] concerns OVCAR-5 ovarian.
Test [15] deals with OVCAR-4 ovarian.
The subject of test [16] is SK-OV-3 ovarian.
Test [17] relates to IGROV1 ovarian.
Test [18] concerns OVCAR-3 ovarian.
Test [19] has as its system HS 578T breast.
In test [20] the test system is NCI/ADR-RES ovarian.

As to `NS(=O)(=O)c1ccc(CN=C2NC(=O)S/C2=C\c2ccc(Br)cc2)cc1`, the growth in test [1] is 102%; in test [2] it was 103%; in [3], 97.1%; in test [4], 88.8%; in test [5], 108%; in [6], 102%. Moreover, the growth is 100% in test [7]; 102% in test [8]; 95% in [9]; 99.3% in test [10]; 119% in [11]; 99.8% in test [12]. For the same molecule, the growth is 106% in test [13]; 94.1% in test [14]; 112% in test [15]; 94.3% in [16]; 96.9% in [17]; 106% in test [18]. Also, the values for the growth in [19] and in test [20] were 97.6% and 105%, respectively.

On to `CSc1ccc(-c2n[nH]nc2-c2cc3ccccc3s2)cc1`, for which the growth in test [1] is 33%; in [2] it was 73.2%; in test [3], 59.9%; in [4], 52.3%; in [5] it was 84.2%; in test [6], 64.7%. Also, the growth was 49.1% in test [7]; 46.8% in [8]; 52.6% in test [9]; 10.1% in [10]; 24.9% in test [11]; 40.1% in test [12]. In addition, the growth is 59.3% in test [13]; 95.3% in test [14]; 75.8% in test [15]; 52.7% in [16]; 46.4% in [17]; 26.5% in test [18]. The growth was 58.5% in [19] and 22.8% in test [20].

In the case of `CN1CCN(c2ccc3nc(-c4ccc(OCCCCN5CCN(CCCCN6C(=O)c7cccc8cccc(c78)C6=O)CC5)cc4)[nH]c3c2)CC1`, the growth in test [1] was 79.2%; in [2] it was 78.9%; in test [3], 73.8%; in [4], 16.7%; in [5] it was 88.4%; in test [6], 89%. The growth is 33.1% in test [7]; 119% in test [8]; 26.2% in test [9]; 52% in test [10]; -68.4% (active) in [11]; 26.3% in [12]. Further, the growth in test [13] was 22.6%; in test [14] it was 116%; in test [15], 80.5%; in test [16] it was 89.3%; in test [17], 58.5%; in test [18], 76.1%. In addition, the growth is 35.2% in test [19] and 69.6% in test [20].

Regarding `O=C1NC(=Nc2ccc(O)cc2)S/C1=C\c1cccc(Cl)c1`, the growth in test [1] was 109%; in [2] it was 84.2%; in test [3], 82%; in [4] it was 42.5%; in test [5], 97.3%; in [6], 84.5%. For the same molecule, the growth was 70% in [7]; 50.1% in test [8]; 27.1% in test [9]; 45.4% in [10]; 23.1% in test [11]; 2.99% (active) in test [12]. Besides, the growth in [13] was 84.3%; in test [14], 110%; in test [15], 90.3%; in [16], 77.1%; in test [17], 65.7%; in test [18] it was 30.1%. The figures for the growth in [19] and in [20] were 63.1% and 83.8%, respectively.

As for `Cn1cc(-c2nonc2-c2c[nH]c3ccc(F)cc23)c2cccnc21`, the growth was 90.1% in [1]; 63% in [2]; 85.5% in test [3]; 63.3% in test [4]; 85.9% in test [5]; 78.5% in test [6]. The growth was 63.9% in test [7]; 85.1% in [8]; 83% in test [9]; 63.4% in [10]; 58.7% in [11]; 69.2% in test [12]. For the same molecule, the growth was 89.1% in test [13]; 90.9% in test [14]; 71.3% in test [15]; 87.1% in [16]; 61.7% in test [17]; 82% in test [18]. The growth in test [19] is 72.9%; in test [20], 73.1%.

For `COc1ccc(-n2nc(C)c3c(Nc4ccc(NC(=O)Nc5cc(C(F)(F)F)ccc5F)cc4)ncnc32)cc1`, the growth is 25% in test [1]; 24.1% in test [2]; 44.9% in [3]; 16% in test [4]; 47.5% in test [5]; 25.3% in [6]. In addition, the growth in test [7] was 4.88% (active); in [8] it was 56.5%; in test [9], 38.4%; in [10], 39.3%; in [11], 28.4%; in [12], 4.77% (active). Besides, the growth in [13] is 26.4%; in [14], 25.1%; in test [15] it was 57.8%; in test [16], 29.5%; in [17] it was 39.2%; in [18], 25.2%. In addition, the growth is 28.4% in test [19] and 24.1% in [20].

For the molecule `Cc1nn(-c2ccc(F)cc2)c2ncnc(Oc3ccc(NC(=O)Nc4ccc(Cl)c(C(F)(F)F)c4)cc3)c12`, the growth in test [1] is 102%; in test [2] it was 105%; in test [3], 95.1%; in [4] it was 100%; in test [5], 104%; in [6], 102%. Moreover, the growth in test [7] was 95.3%; in [8], 99.2%; in test [9], 102%; in test [10], 104%; in [11], 110%; in test [12], 98.7%. Further, the growth is 96.5% in test [13]; 99.3% in test [14]; 110% in [15]; 92.6% in test [16]; 102% in [17]; 114% in [18]. Further, the growth is 91% in test [19] and 98.5% in [20].

Turning to `COCCNc1ccc2c3c(cccc13)C(=O)N(CCN(C)C)C2=O`, the growth in test [1] is -12.6% (active); in test [2] it was 22.5%; in test [3], 24.7%; in [4], 10.6%; in test [5] it was 20.5%; in test [6], 11.9%. Moreover, the growth in test [7] was -21.4% (active); in test [8], 26.5%; in test [9] it was 8.36% (active); in [10], -6.43% (active); in test [11], -40.1% (active); in test [12] it was -0.282% (active). The growth in [13] was 22.3%; in [14], 30.5%; in test [15], 31.6%; in [16], 22.9%; in [17], 18.1%; in [18], 17.9%. For the same molecule, the growth was 50.8% in test [19] and 31.4% in test [20].

For the molecule `O=C1/C(=C/N2N=C(c3ccc4ccccc4c3)CC2c2ccccc2O)SC(=S)N1c1cccnc1` (stereo not given), the growth was 100% in test [1]; 43.2% in test [2]; 39.5% in [3]; 11.6% in test [4]; 60.1% in test [5]; 43.6% in [6]. The growth in test [7] is 41.9%; in test [8], 14.3%; in test [9], 11.7%; in [10] it was 19.2%; in test [11], 29.2%; in [12], -8.29% (active). In addition, the growth is 28.3% in [13]; 68.6% in [14]; 66.1% in test [15]; 39.4% in [16]; 26.4% in test [17]; 7.76% (active) in [18]. The growth in [19] was 13.2%; in test [20], 23.6%.

Consider `Cc1ccc(C2Oc3ccccc3C3CC(c4cccs4)=NN32)cc1` (stereo not given), for which the growth in test [1] was 98.2%; in test [2], 80.9%; in [3] it was 92.5%; in test [4], 65.3%; in [5] it was 108%; in test [6], 98.7%. Moreover, the growth in test [7] was 82.3%; in test [8], 107%; in [9], 95.3%; in test [10] it was 97.5%; in test [11] it was 102%; in [12], 95.3%. In addition, the growth in test [13] was 99.7%; in test [14], 102%; in test [15], 93.6%; in test [16], 90.1%; in [17], 80.2%; in [18], 100%. Also, the growth is 86.7% in [19] and 96.6% in test [20].

For the molecule `N=C(N)c1ccc(-c2ccc(-c3ccc4ccccc4c3)s2)s1`, the growth is 101% in test [1]; 51.8% in [2]; -62.2% (active) in test [3]; 55.6% in [4]; 19% in [5]; 25.7% in test [6]. For the same molecule, the growth is 59.2% in [7]; 66.6% in test [8]; -27.8% (active) in [9]; -46.7% (active) in test [10]; -37.2% (active) in [11]; -18.3% (active) in test [12]. Moreover, the growth in test [13] is 3.43% (active); in test [14], -0.924% (active); in [15], -21.3% (active); in test [16] it was 95.7%; in test [17] it was 5.62% (active); in [18] it was -76.1% (active). Further, the growth in test [19] is 91.6%; in [20] it was -42% (active).

Take `Cc1ccccc1COc1ccc(-c2onc(C)c2-c2ccc(Cl)cc2)cc1`: the growth was 37.1% in test [1]; 75.1% in test [2]; 68.3% in test [3]; 72.4% in test [4]; 84.3% in [5]; 67% in test [6]. The growth in [7] was 48.7%; in test [8], 38.6%; in [9], 38.2%; in [10], 32.8%; in test [11], 34%; in [12], 81%. In addition, the growth in [13] was 75.8%; in test [14], 87.6%; in test [15], 82.7%; in test [16], 59.5%; in test [17], 52.5%; in [18], 20.7%. Moreover, the growth in test [19] was 59.4%; in test [20], 39.2%.

Regarding `CN(Cc1cc(Cl)cc(Cl)c1O)Cc1cc(Cl)cc(Cl)c1O`, the growth in [1] is 93.5%; in test [2], 83.6%; in test [3], 71.1%; in [4], 46.2%; in [5], 61.4%; in test [6] it was 52.8%. Besides, the growth in test [7] is 42.9%; in test [8], 89.6%; in test [9], 48.7%; in test [10] it was 47.7%; in test [11] it was 62.6%; in test [12], 70.7%. The growth in test [13] was 63.6%; in [14], 89.8%; in [15] it was 40.2%; in test [16] it was 78.3%; in test [17] it was 54.2%; in [18], 49.1%. Moreover, the figures for the growth in [19] and in test [20] were 92.8% and 62.4%, respectively.

Turning to `CCOc1nc(-c2ccccc2)cc2c(O)c(C(=O)N/N=C/c3ccc(O)cc3O)[nH]c(=O)c12`, the growth in [1] is -8.71% (active); in test [2] it was 36.2%; in test [3], 39.1%; in [4] it was -13.2% (active); in test [5], 52.1%; in test [6], 9.99% (active). Further, the growth in [7] is 8.55% (active); in [8], 65.3%; in test [9], -33.9% (active); in test [10] it was 17.3%; in [11], 27%; in test [12] it was 38%. For the same molecule, the growth is 14.5% in test [13]; 43.6% in test [14]; 39.3% in test [15]; 41.6% in [16]; 15.6% in test [17]; 30.9% in test [18]. The growth in test [19] is 82.9%; in [20], -40.1% (active).

On to `O=C(O)COc1ccc(Cl)cc1C1CCCCC1`, for which the growth in test [1] was 103%; in test [2] it was 117%; in [3] it was 98.5%; in test [4], 87.6%; in [5] it was 101%; in test [6], 107%. In addition, the growth in test [7] was 99.4%; in test [8], 90.2%; in test [9] it was 92.1%; in test [10], 87.9%; in test [11], 95.4%; in [12] it was 102%. In addition, the growth in test [13] is 103%; in [14] it was 107%; in [15] it was 109%; in test [16], 107%; in test [17], 117%; in [18], 115%. In addition, the figures for the growth in test [19] and in test [20] were 105% and 104%, respectively.
